# Records with an inconclusive call do not appear. A call without a number means that no potency is given here. The source made the active and inactive calls. Unless noted, calls follow the shape of the dose curve; as a rule, active = well fitted curve in the direction sought with a large enough effect; inconclusive = small, poorly fitted or top-dose-only effect, or another doubt; inactive = no such curve, though single readings can be large; an effect the other way counts as inactive or inconclusive.
# Legend:
# [1] = biological target: Luciferin 4-monooxygenase (Photinus pyralis) (UniProt P08659); experiment: Biochemical firefly luciferase enzyme assay for NPC (AID 624030);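 also: purified P. pyralis luciferase at 10 nM with luciferin and ATP substrate; nearly all actives have a fitted effect of over 70% in size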
# Method in brief: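 Direct inhibition of firefly luciferase enzyme (10 nM final, 50 mM Tris Acetate) assessed by luminescence within 5 minutes. Percent activity scaled between DMSO and PTC124 positive control, with concentration-effect curves classified by fit quality and response.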
# KB-3-1 = experiment: Cytotoxic Profiling of Annotated Libraries Using Quantitative High-Throughput Screening (AID 1296008); conditions: Five cell lines viability, CellTiter-Glo ATP luminescence, 48-72 h; max response: stronger effect = lower value; also: nearly all actives have a fitted effect of over 60% in size; also: potency is read from the fitted curve at half-maximal effect
# Method in brief: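 Cytotoxicity was measured as CellTiter-Glo ATP luminescence, read after 10 min at room temperature. Compound treatment of the cells lasted 48 or 72 hr at 37 degrees Celsius in a qHTS format.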
# astro = experiment: Drug repurposing screens with cells derived from glioblastoma tumor samples (AID 1345199); conditions: viability, ATP luminescence, 48 h; series mostly up to 45.9 µM; also: nearly all actives have a fitted effect of over 40% in size; also: potency is read from the fitted curve at half-maximal effect
# Method in brief: (§1)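 Primary testing used CD133+ neurospheres from four GBM patients, seven concentrations, 48 h exposure and ATP-based viability; confirmation added three slower-growing patient lines.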
# [2] = qHTS Assay for Identifying Gametocytocidal Compounds (AID 743244);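 also: actives lower the fluorescent signal which means gametocytes are killed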; conditions: P. falciparum 3D7 stage III-V gametocytes, alamarBlue, 72 h; max response: stronger effect = lower value
# Method in brief: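 Compounds are pinned into medium, gametocytes (stage III–V, 3D7, 20,000 cells/well) added, and plates held 72 h at 37 °C in 5% CO2. AlamarBlue follows for 24 h before fluorescence reading.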
# [3] = P-glycoprotein substrates identified in KB-8-5-11 adenocarcinoma cell line, qHTS therapeutic library screen (AID 1346987); also: nearly all actives have a fitted effect of over 65% in size
# Method in brief: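 Human cervical adenocarcinoma KB-8-5-11 cells, selected in colchicine to over-express P-gp and assayed without it, were exposed for 72 h to titrated compounds. An ATP-based luminescent viability signal gave AC50.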
# [4] = Primary qHTS for Huh7 cytotoxicity: counterscreen for inhibitors of MERS-S pseudotyped particle cell entry (AID 1479147; calls by dose curve); conditions: outcome: dose series up to 57.1 µM unless noted
# [5] = Primary qHTS for inhibitors of MERS-S pseudo-typed particle cell entry (AID 1479149; calls by dose curve; also: nearly all actives have a fitted effect of over 60% in size)
# [6] = Primary qHTS for Vero E6 cytotoxicity: counterscreen for inhibitors of SARS-S pseudo-typed particle cell entry (AID 1479150; calls by dose curve); conditions: outcome: dose series up to 57.1 µM unless noted
# [7] = Cytotoxicity counterscreen for inhibitors of SARS-CoV-2 cell entry (AID 1645845; calls by dose curve; also: nearly all actives have a fitted effect of over 50% in size)
# Method in brief: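 ATP-content luminescence (ATPLite 1step, 15 min RT) read after 48 h compound exposure of Expi293F cells stably expressing human ACE2; normalized to cells-only wells and media-only wells.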
# [8] = Primary qHTS to identify inhibitors of SARS-CoV-2 cell entry (AID 1645846; calls by dose curve; also: nearly all actives have a fitted effect of over 45% in size); conditions: activity change, negative = inhibition: at 57.1 µM (top of the series) unless noted
# Method in brief: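 Entry measured by luciferase signal 48 h after adding SARS-CoV-2-S pseudotyped MLV particles to HEK293-ACE2 cells preincubated 1 h with compounds. Normalisation: bald particles and spike particles.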
# [9] = biological target: Glutathione peroxidase 1 (Homo sapiens) (UniProt P07203); experiment: Primary qHTS Assay for Inhibitors of Recombinant Selenoprotein Glutathione Peroxidase 1 (GPX1) (AID 1845191); also: nearly all actives have a fitted effect of over 65% in size
# Method in brief: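 NADPH consumption tracked by fluorescence at 340/450 nm between t=0 and t=15 min, room temperature. Final mix: 10 nM GPX1, 100 nM glutathione reductase, 1 mM GSH, 0.5 mM NADPH, 0.5 mM cumene hydroperoxide, 0.01% BSA; 30 min compound–enzyme preincubation.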
# [10] = biological target: Phospholipid hydroperoxide glutathione peroxidase GPX4 (Homo sapiens) (UniProt P36969); experiment: Primary qHTS Assay for Inhibitors of Recombinant Selenoprotein Glutathione Peroxidase 4 (GPX4) (AID 1845192); also: nearly all actives have a fitted effect of over 65% in size
# Method in brief: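 NADPH consumption followed by fluorescence at 340/450 nm, t=0 and after 15 min at room temperature. Reaction started with cumene hydroperoxide (0.5 mM final) after 30 min compound–GPX4 preincubation; final 200 nM GPX4, 100 nM GR, 1 mM GSH, 0.5 mM NADPH.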
# [11] = Drug repurposing screens with cells derived from glioblastoma tumor samples (AID 1345199); conditions: GBM patient neurospheres viability, ATP luminescence, 48 h; Potency: tumour line A; series mostly up to 45.9 µM; also: nearly all actives have a fitted effect of over 40% in size; also: potency is read from the fitted curve at half-maximal effect
# Method in brief: as §1
# [12] = biological target: Cytochrome P450 2D6 (Homo sapiens) (UniProt P10635); experiment: Cytochrome P450 family 2 subfamily D member 6 (CYP2D6) small molecule antagonists: luciferase biochemical (cell-free) qHTS assay (AID 1645840; active = well fitted curve in the direction sought with a large enough effect in the repeat runs; an effect the other way counts as inactive or inconclusive; also: nearly all actives have a fitted effect of over 55% in size)
# Method in brief: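 P450-Glo CYP2D6 system: proluciferin substrate converted by enzyme to luciferin, read by luminescence proportional to activity. Enzyme-substrate mix with compound 10 min at room temperature, then NADPH regeneration 1 h before detection reagent.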
# [13] = biological target: Cytochrome P450 3A4 (Homo sapiens) (UniProt P08684); experiment: Cytochrome P450 family 3 subfamily A member 4 (CYP3A4) small molecule antagonists: luciferase qHTS assay (AID 1645841; active = well fitted curve in the direction sought with a large enough effect in the repeat runs; an effect the other way counts as inactive or inconclusive; also: nearly all actives have a fitted effect of over 45% in size)
# Method in brief: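 Luminescent CYP3A4 activity readout: compounds plus enzyme-substrate mix 10 min at room temperature, reaction started with NADPH regenerating system for 1 h, stopped with detection reagent, read after 20 min. Ketoconazole served as control.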
# [14] = biological target: Cytochrome P450 2C9 (Homo sapiens) (UniProt P11712); experiment: Cytochrome P450 family 2 subfamily C member 9 (CYP2C9) small molecule antagonists: luciferase biochemical (cell-free) qHTS assay (AID 1645842; active = well fitted curve in the direction sought with a large enough effect in the repeat runs; an effect the other way counts as inactive or inconclusive; also: nearly all actives have a fitted effect of over 55% in size)
# Method in brief: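 P450-Glo CYP2C9 system: proluciferin substrate with enzyme in mix containing 0.4% BSA, 10 min at room temperature, then NADPH regeneration solution added and incubated 1 h at 37C. Detection reagent stopped reaction; luminescence read after 20 min as RLU.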
# Sequence of Cytochrome P450 2D6 (Homo sapiens) (P10635 whole entry, looked up): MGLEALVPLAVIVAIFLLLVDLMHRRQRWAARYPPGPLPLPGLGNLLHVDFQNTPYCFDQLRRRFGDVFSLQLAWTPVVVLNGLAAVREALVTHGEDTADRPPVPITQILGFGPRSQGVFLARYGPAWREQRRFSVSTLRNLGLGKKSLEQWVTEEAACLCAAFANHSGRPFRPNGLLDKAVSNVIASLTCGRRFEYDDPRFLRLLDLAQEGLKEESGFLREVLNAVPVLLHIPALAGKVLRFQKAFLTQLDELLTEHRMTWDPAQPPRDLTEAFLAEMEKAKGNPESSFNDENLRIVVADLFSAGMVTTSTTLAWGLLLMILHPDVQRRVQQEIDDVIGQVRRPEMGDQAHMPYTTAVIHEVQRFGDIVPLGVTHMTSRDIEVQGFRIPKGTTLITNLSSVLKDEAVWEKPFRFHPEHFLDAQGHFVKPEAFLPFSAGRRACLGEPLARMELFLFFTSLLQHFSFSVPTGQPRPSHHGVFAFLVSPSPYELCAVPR
# Sequence of Cytochrome P450 2C9 (Homo sapiens) (P11712 whole entry, looked up): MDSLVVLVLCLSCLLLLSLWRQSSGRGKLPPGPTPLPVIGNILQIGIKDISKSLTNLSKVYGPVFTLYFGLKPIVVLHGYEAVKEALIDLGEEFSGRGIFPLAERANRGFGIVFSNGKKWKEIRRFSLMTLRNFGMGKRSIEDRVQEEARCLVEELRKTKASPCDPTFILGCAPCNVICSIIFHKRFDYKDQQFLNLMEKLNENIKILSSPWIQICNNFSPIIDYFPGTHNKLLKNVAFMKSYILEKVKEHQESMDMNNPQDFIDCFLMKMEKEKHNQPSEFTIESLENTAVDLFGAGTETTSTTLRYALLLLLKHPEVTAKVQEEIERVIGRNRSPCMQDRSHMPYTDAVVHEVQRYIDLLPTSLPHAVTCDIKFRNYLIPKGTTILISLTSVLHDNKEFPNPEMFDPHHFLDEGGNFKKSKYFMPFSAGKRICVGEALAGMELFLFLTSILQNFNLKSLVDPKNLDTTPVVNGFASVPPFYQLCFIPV
# Sequence of Cytochrome P450 3A4 (Homo sapiens) (P08684 whole entry, looked up): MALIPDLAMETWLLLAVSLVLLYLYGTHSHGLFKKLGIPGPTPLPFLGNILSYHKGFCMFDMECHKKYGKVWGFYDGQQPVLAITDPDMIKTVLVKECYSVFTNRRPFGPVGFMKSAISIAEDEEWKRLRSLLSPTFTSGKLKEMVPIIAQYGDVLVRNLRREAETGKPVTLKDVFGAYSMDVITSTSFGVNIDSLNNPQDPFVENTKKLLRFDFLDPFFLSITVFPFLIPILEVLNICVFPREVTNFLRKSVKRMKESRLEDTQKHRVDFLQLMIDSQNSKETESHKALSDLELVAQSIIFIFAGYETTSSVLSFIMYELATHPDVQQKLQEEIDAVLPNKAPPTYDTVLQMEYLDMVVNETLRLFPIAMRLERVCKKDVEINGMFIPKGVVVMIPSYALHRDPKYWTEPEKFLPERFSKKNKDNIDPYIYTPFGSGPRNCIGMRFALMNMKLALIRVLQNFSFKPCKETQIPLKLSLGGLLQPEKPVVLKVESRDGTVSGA
# Sequence of Luciferin 4-monooxygenase (Photinus pyralis) (P08659 whole entry, looked up): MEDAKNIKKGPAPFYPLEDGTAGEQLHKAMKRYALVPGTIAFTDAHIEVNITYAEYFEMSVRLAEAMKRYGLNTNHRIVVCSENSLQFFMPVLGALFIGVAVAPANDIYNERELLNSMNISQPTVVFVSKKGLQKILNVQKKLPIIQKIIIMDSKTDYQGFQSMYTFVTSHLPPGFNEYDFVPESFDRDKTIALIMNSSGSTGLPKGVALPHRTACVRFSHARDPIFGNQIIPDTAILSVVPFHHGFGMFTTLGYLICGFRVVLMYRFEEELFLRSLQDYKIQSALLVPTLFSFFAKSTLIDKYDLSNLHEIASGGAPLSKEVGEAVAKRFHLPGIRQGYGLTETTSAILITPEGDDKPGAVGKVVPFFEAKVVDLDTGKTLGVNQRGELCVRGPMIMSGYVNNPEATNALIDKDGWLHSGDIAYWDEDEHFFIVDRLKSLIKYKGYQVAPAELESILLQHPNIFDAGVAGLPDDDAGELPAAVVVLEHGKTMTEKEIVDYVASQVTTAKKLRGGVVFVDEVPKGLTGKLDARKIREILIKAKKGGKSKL
# Sequence of Phospholipid hydroperoxide glutathione peroxidase GPX4 (Homo sapiens) (P36969 whole entry, looked up): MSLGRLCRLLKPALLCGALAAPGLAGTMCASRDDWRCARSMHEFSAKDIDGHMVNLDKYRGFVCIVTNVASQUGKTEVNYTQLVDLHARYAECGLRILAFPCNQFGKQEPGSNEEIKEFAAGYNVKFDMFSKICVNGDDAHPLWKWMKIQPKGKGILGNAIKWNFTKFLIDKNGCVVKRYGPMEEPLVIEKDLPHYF
# Sequence of Glutathione peroxidase 1 (Homo sapiens) (P07203 whole entry, looked up): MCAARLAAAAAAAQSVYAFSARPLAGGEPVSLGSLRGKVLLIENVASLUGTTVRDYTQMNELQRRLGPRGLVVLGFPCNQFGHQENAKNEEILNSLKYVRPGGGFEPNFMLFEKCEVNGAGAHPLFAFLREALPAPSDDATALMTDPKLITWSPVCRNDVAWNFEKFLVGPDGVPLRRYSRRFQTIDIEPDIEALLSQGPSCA
structure (smiles),measurement,setting,value
CCCSc1cc(OC)c(CCN)cc1OC,Potency,[1],inactive
same,Potency,KB-3-1,17.8 µM (active)
same,Potency,astro,31.6 µM (active)
CC(=O)[C@@]1(O)CC[C@H]2[C@@H]3CCC4=CC(=O)CC[C@]4(C)C3(F)[C@@H](O)C[C@@]21C (some centres not stated),max response,[2],7.59% (inactive)
same,Potency,[3],inactive
same,outcome,[4],inactive
same,Potency,[5],inactive
same,outcome,[6],inactive
same,Potency,[7],inactive
same,"activity change, negative = inhibition",[8],-3.62%
same,Potency,[9],inactive
same,Potency,[10],inactive
same,max response,KB-3-1,-10.8% (inactive)
same,Potency,[11],inactive
same,Potency,astro,inactive
CCCCNC(C)(C)[P+](=O)O,max response,[2],-17.6% (inactive)
same,Potency,[3],inactive
same,Potency,[12],inactive
same,outcome,[13],inactive
same,Potency,[14],inactive
same,max response,KB-3-1,5.36% (inactive)
same,Potency,[11],inactive
same,Potency,astro,inactive
CN[C@]1(c2ccccc2Cl)CCCCC1=O,max response,[2],1.48% (inactive)
same,max response,KB-3-1,-15.2% (inactive)
same,Potency,[11],inactive
same,Potency,astro,inactive
